This note sets out measurements from PubChem BioAssay (NCATS).

Molecules are shown by their SMILES. “And” between values parts separate entries of the source, which are not always exact repeats. Identical values can stand only once. Inconclusive results are not listed. The source made the active and inactive calls. Calls follow the shape of the dose curve; as a rule, active = well fitted cell-killing curve with a large enough effect; inconclusive = small, poorly fitted or top-dose-only effect, or effect the other way; inactive = no such curve, though single readings can be large or run the other way. Peptide text beside a SMILES is read from it. * marks the point of attachment. Cbz = O=C(OCc1ccccc1)*
Potency is read from the fitted curve at half-maximal effect.

The experiment in a line: Viability qHTS for spleen associated tyrosine kinase inhibitor (SYKi) naive MV4-11 cells (AID 1963823). Also: nearly all actives have a fitted effect of over 40% in size. As to conditions: MV4-11 AML viability, CellTiter-Glo luminescence, 72 h; series mostly up to 45 µM. An outline of the steps:
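Seeding of 500 SYKi-naive MV4-11 cells per well onto pre-dispensed compounds preceded a 72 hr incubation at 37 C. Luminescent CellTiter-Glo signal, read after 10 min at room temperature, reflected viable cells.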
With `N#Cc1c(N(CC(=O)O)CC(=O)O)sc(C(=O)O)c1CC(=O)O`, the Potency result is “inactive”.
Turning to `CNC1CCC(N(Cc2cccc(-c3ccncc3)c2)C(=O)c2sc3ccccc3c2Cl)CC1` (stereo not drawn), the Potency is 7.31 µM (active) and 5.25 µM (active).
Take `CN(C)S(=O)(=O)c1ccc2c(c1)C(=Cc1cc3c([nH]1)CCCC3)C(=O)N2`: the Potency was 833 nM (active).
The value for `O=C1N(c2ccccc2)c2ccccc2C1(Cc1ccncc1)Cc1ccncc1` was “inactive”; that for `OC(Cn1cncn1)(Cn1cncn1)c1ccc(F)cc1F` was “inactive”.
Under `Cc1nc(N)ncc1-c1nc(N2CCOCC2)c2sc(C(C)(C)O)cc2n1` stands 2.59 µM (active) and 3.32 µM (active); under `CCCCCCCCCCCCCC(=O)N[C@H](CO)[C@H](O)c1ccc([N+](=O)[O-])cc1`, 26300 nM (active); under `CN1CCN(CCCN2c3ccccc3Sc3ccc(C(F)(F)F)cc32)CC1`, 11.9 µM (active) and 18.6 µM (active).
In the case of `O=C(Nc1cccc(Cl)c1)Nc1ncc(CCNc2ncnc3ccsc23)s1`, the Potency was 20.6 nM (active).
Take `O=C(O)Cc1cccc(OCCCN(Cc2cccc(C(F)(F)F)c2Cl)CC(c2ccccc2)c2ccccc2)c1`: the Potency was 20900 nM (active).
In the case of `COc1ccc(C2CNC(=O)C2)cc1OC1CCCC1` (stereo not drawn), the Potency is 525 nM (active).
For `CC(C)c1cnn2c(NCc3ccccc3)cc(N[C@@H](CO)[C@H](O)CO)nc12`, the Potency was 1.03 µM (active) and 332 nM (active).
Regarding `CC(C)C[C@@H](C=O)NC(=O)[C@H](CC(C)C)NC(=O)[C@H](CC(C)C)NC(=O)OCc1ccccc1` (Cbz-Leu-Leu-Leu-aldehyde), the Potency was 833 nM (active).
